In the supplement of paper PMC4466140:

molecular target: AgAbp1; test: SPOT peptide array binding signal intensity (averaged, normalized) (arbitrary units (background-subtracted, floor 0; scale differs between SH3 domains)); higher = stronger binding of the SH3 domain to the peptide
Outline: (§1)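 Cellulose membranes carried synthetic 15-mer peptides with cysteines swapped for serines. These were incubated overnight at 4°C with 10 μg/ml of GST-fused SH3 domains from four yeast species in TBS-based blocking buffer. Binding signal, detected with anti-GST antibody and quantified in Genespotter, is the normalized, background-subtracted spot intensity averaged over replicates, in arbitrary units specific to each domain.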

Binder	SPOT peptide array binding signal intensity
SRSKPLPLTPNSKYN	197

molecular target: AgBbc1; test: as above
Outline: as §1

Binder	SPOT peptide array binding signal intensity
SRSKPLPLTPNSKYN	15.2

molecular target: AgBem1-D1; test: as above
Outline: as §1

Binder	SPOT peptide array binding signal intensity
SRSKPLPLTPNSKYN	16

molecular target: AgBzz1-D1; test: as above
Outline: as §1

Binder	SPOT peptide array binding signal intensity
SRSKPLPLTPNSKYN	195

molecular target: AgBzz1-D2; test: as above
Outline: as §1

Binder	SPOT peptide array binding signal intensity
SRSKPLPLTPNSKYN	111

molecular target: AgCyk3; test: as above
Outline: as §1

Binder	SPOT peptide array binding signal intensity
SRSKPLPLTPNSKYN	1

molecular target: AgFus1; test: as above
Outline: as §1

Binder	SPOT peptide array binding signal intensity
SRSKPLPLTPNSKYN	6.5

molecular target: AgHof1; test: as above
Outline: as §1

Binder	SPOT peptide array binding signal intensity
SRSKPLPLTPNSKYN	24.2

molecular target: AgHse1; test: as above
Outline: as §1

Binder	SPOT peptide array binding signal intensity
SRSKPLPLTPNSKYN	10.5

molecular target: AgLsb1; test: as above
Outline: as §1

Binder	SPOT peptide array binding signal intensity
SRSKPLPLTPNSKYN	1

molecular target: AgLsb4; test: as above
Outline: as §1

Binder	SPOT peptide array binding signal intensity
SRSKPLPLTPNSKYN	9

molecular target: AgMyo5; test: as above
Outline: as §1

Binder	SPOT peptide array binding signal intensity
SRSKPLPLTPNSKYN	≤ 0

molecular target: AgNbp2; test: as above
Outline: as §1

Binder	SPOT peptide array binding signal intensity
SRSKPLPLTPNSKYN	8.5

molecular target: AgRvs167; test: as above
Outline: as §1

Binder	SPOT peptide array binding signal intensity
SRSKPLPLTPNSKYN	1.67

molecular target: AgSho1; test: as above
Outline: as §1

Binder	SPOT peptide array binding signal intensity
SRSKPLPLTPNSKYN	3200

molecular target: AgSla1-D1-D2; test: as above
Outline: as §1

Binder	SPOT peptide array binding signal intensity
SRSKPLPLTPNSKYN	21.5

molecular target: AgSla1-D3; test: as above
Outline: as §1

Binder	SPOT peptide array binding signal intensity
SRSKPLPLTPNSKYN	8.5

molecular target: CaAbp1-D1; test: as above
Outline: as §1

Binder	SPOT peptide array binding signal intensity
SRSKPLPLTPNSKYN	64

molecular target: CaAbp1-D2; test: as above
Outline: as §1

Binder	SPOT peptide array binding signal intensity
SRSKPLPLTPNSKYN	249

molecular target: CaBbc1; test: as above
Outline: as §1

Binder	SPOT peptide array binding signal intensity
SRSKPLPLTPNSKYN	30

molecular target: CaBem1-D1; test: as above
Outline: as §1

Binder	SPOT peptide array binding signal intensity
SRSKPLPLTPNSKYN	29.5

molecular target: CaBzz1-D1; test: as above
Outline: as §1

Binder	SPOT peptide array binding signal intensity
SRSKPLPLTPNSKYN	384

molecular target: CaBzz1-D2; test: as above
Outline: as §1

Binder	SPOT peptide array binding signal intensity
SRSKPLPLTPNSKYN	162

molecular target: CaCyk3; test: as above
Outline: as §1

Binder	SPOT peptide array binding signal intensity
SRSKPLPLTPNSKYN	4

molecular target: CaFus1; test: as above
Outline: as §1

Binder	SPOT peptide array binding signal intensity
SRSKPLPLTPNSKYN	83

molecular target: CaHof1; test: as above
Outline: as §1

Binder	SPOT peptide array binding signal intensity
SRSKPLPLTPNSKYN	≤ 0

molecular target: CaHse1; test: as above
Outline: as §1

Binder	SPOT peptide array binding signal intensity
SRSKPLPLTPNSKYN	8.25

molecular target: CaLsb1; test: as above
Outline: as §1

Binder	SPOT peptide array binding signal intensity
SRSKPLPLTPNSKYN	0.5

molecular target: CaLsb4; test: as above
Outline: as §1

Binder	SPOT peptide array binding signal intensity
SRSKPLPLTPNSKYN	10.5

molecular target: CaMyo5; test: as above
Outline: as §1

Binder	SPOT peptide array binding signal intensity
SRSKPLPLTPNSKYN	10

molecular target: CaNbp2; test: as above
Outline: as §1

Binder	SPOT peptide array binding signal intensity
SRSKPLPLTPNSKYN	19.5

molecular target: CaRvs167; test: as above
Outline: as §1

Binder	SPOT peptide array binding signal intensity
SRSKPLPLTPNSKYN	6.17

molecular target: CaRvs167-3; test: as above
Outline: as §1

Binder	SPOT peptide array binding signal intensity
SRSKPLPLTPNSKYN	2.75

molecular target: CaSho1; test: as above
Outline: as §1

Binder	SPOT peptide array binding signal intensity
SRSKPLPLTPNSKYN	3190

molecular target: CaSla1-D1-D2; test: as above
Outline: as §1

Binder	SPOT peptide array binding signal intensity
SRSKPLPLTPNSKYN	1430

molecular target: CaSla1-D3; test: as above
Outline: as §1

Binder	SPOT peptide array binding signal intensity
SRSKPLPLTPNSKYN	1.5

molecular target: ScAbp1; test: as above
Outline: as §1

Binder	SPOT peptide array binding signal intensity
SRSKPLPLTPNSKYN	332

molecular target: ScBbc1; test: as above
Outline: as §1

Binder	SPOT peptide array binding signal intensity
SRSKPLPLTPNSKYN	2.5

molecular target: ScBem1-D1; test: as above
Outline: as §1

Binder	SPOT peptide array binding signal intensity
SRSKPLPLTPNSKYN	8

molecular target: ScBzz1-D1; test: as above
Outline: as §1

Binder	SPOT peptide array binding signal intensity
SRSKPLPLTPNSKYN	98.5

molecular target: ScBzz1-D2; test: as above
Outline: as §1

Binder	SPOT peptide array binding signal intensity
SRSKPLPLTPNSKYN	89

molecular target: ScCyk3; test: as above
Outline: as §1

Binder	SPOT peptide array binding signal intensity
SRSKPLPLTPNSKYN	5

molecular target: ScFus1; test: as above
Outline: as §1

Binder	SPOT peptide array binding signal intensity
SRSKPLPLTPNSKYN	8

molecular target: ScHof1; test: as above
Outline: as §1

Binder	SPOT peptide array binding signal intensity
SRSKPLPLTPNSKYN	≤ 0

molecular target: ScHse1; test: as above
Outline: as §1

Binder	SPOT peptide array binding signal intensity
SRSKPLPLTPNSKYN	30

molecular target: ScLsb1; test: as above
Outline: as §1

Binder	SPOT peptide array binding signal intensity
SRSKPLPLTPNSKYN	≤ 0

molecular target: ScLsb2; test: as above
Outline: as §1

Binder	SPOT peptide array binding signal intensity
SRSKPLPLTPNSKYN	1

molecular target: ScLsb3; test: as above
Outline: as §1

Binder	SPOT peptide array binding signal intensity
SRSKPLPLTPNSKYN	≤ 0

molecular target: ScLsb4; test: as above
Outline: as §1

Binder	SPOT peptide array binding signal intensity
SRSKPLPLTPNSKYN	12

molecular target: ScMyo3; test: as above
Outline: as §1

Binder	SPOT peptide array binding signal intensity
SRSKPLPLTPNSKYN	≤ 0

molecular target: ScMyo5; test: as above
Outline: as §1

Binder	SPOT peptide array binding signal intensity
SRSKPLPLTPNSKYN	2

molecular target: ScNbp2; test: as above
Outline: as §1

Binder	SPOT peptide array binding signal intensity
SRSKPLPLTPNSKYN	20

molecular target: ScPex13; test: as above
Outline: as §1

Binder	SPOT peptide array binding signal intensity
SRSKPLPLTPNSKYN	39

molecular target: ScRvs167; test: as above
Outline: as §1

Binder	SPOT peptide array binding signal intensity
SRSKPLPLTPNSKYN	2.33

molecular target: ScSho1; test: as above
Outline: as §1

Binder	SPOT peptide array binding signal intensity
SRSKPLPLTPNSKYN	3960

molecular target: ScSla1-D1-D2; test: as above
Outline: as §1

Binder	SPOT peptide array binding signal intensity
SRSKPLPLTPNSKYN	156

molecular target: ScSla1-D3; test: as above
Outline: as §1

Binder	SPOT peptide array binding signal intensity
SRSKPLPLTPNSKYN	28.2

molecular target: SpAbp1-D1; test: as above
Outline: as §1

Binder	SPOT peptide array binding signal intensity
SRSKPLPLTPNSKYN	872

molecular target: SpBbc1; test: as above
Outline: as §1

Binder	SPOT peptide array binding signal intensity
SRSKPLPLTPNSKYN	6.5

molecular target: SpBzz1-D1; test: as above
Outline: as §1

Binder	SPOT peptide array binding signal intensity
SRSKPLPLTPNSKYN	578

molecular target: SpBzz1-D2; test: as above
Outline: as §1

Binder	SPOT peptide array binding signal intensity
SRSKPLPLTPNSKYN	1.25

molecular target: SpCyk3; test: as above
Outline: as §1

Binder	SPOT peptide array binding signal intensity
SRSKPLPLTPNSKYN	5

molecular target: SpHof1; test: as above
Outline: as §1

Binder	SPOT peptide array binding signal intensity
SRSKPLPLTPNSKYN	1490

molecular target: SpHof1-2; test: as above
Outline: as §1

Binder	SPOT peptide array binding signal intensity
SRSKPLPLTPNSKYN	1710

molecular target: SpHof1-3; test: as above
Outline: as §1

Binder	SPOT peptide array binding signal intensity
SRSKPLPLTPNSKYN	1310

molecular target: SpHse1; test: as above
Outline: as §1

Binder	SPOT peptide array binding signal intensity
SRSKPLPLTPNSKYN	37.5

molecular target: SpLsb1; test: as above
Outline: as §1

Binder	SPOT peptide array binding signal intensity
SRSKPLPLTPNSKYN	1

molecular target: SpLsb4; test: as above
Outline: as §1

Binder	SPOT peptide array binding signal intensity
SRSKPLPLTPNSKYN	17

molecular target: SpMyo1; test: as above
Outline: as §1

Binder	SPOT peptide array binding signal intensity
SRSKPLPLTPNSKYN	10.5

molecular target: SpNbp2; test: as above
Outline: as §1

Binder	SPOT peptide array binding signal intensity
SRSKPLPLTPNSKYN	11

molecular target: SpPex13; test: as above
Outline: as §1

Binder	SPOT peptide array binding signal intensity
SRSKPLPLTPNSKYN	5

molecular target: SpRvs167; test: as above
Outline: as §1

Binder	SPOT peptide array binding signal intensity
SRSKPLPLTPNSKYN	12.3

molecular target: SpSla1-D1-D2; test: as above
Outline: as §1

Binder	SPOT peptide array binding signal intensity
SRSKPLPLTPNSKYN	844

molecular target: SpSla1-D3; test: as above
Outline: as §1

Binder	SPOT peptide array binding signal intensity
SRSKPLPLTPNSKYN	0.5
